The target of experiment [1] is Tumor susceptibility gene 101 protein (Homo sapiens) (UniProt Q99816). Kind of experiment: qHTS Assay for Iinhibitors of HIV-1 Budding by Blocking the Interaction of PTAP/TSG101: Hit Validation (AID 651600). Further: nearly all actives have a fitted effect of over 70% in size. Further: potency means the concentration at half of the fitted maximal effect. On activity change, negative = inhibition: on the % scale 0 is the no-effect control and ±100 the full control effect. The essentials: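 Fluorescence polarization binding assay: Tsg101 binding domain (10 uM final) pre-dispensed with compounds, then FITC-labeled PTAP-motif peptide (50 nM final) added; 20 min at r.t. in HEPES pH 7.5 buffer with NaCl, Tween 20, EDTA, TCEP.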
Sequence of Tumor susceptibility gene 101 protein (Homo sapiens) (Q99816 whole entry, looked up, the tested form may be a part): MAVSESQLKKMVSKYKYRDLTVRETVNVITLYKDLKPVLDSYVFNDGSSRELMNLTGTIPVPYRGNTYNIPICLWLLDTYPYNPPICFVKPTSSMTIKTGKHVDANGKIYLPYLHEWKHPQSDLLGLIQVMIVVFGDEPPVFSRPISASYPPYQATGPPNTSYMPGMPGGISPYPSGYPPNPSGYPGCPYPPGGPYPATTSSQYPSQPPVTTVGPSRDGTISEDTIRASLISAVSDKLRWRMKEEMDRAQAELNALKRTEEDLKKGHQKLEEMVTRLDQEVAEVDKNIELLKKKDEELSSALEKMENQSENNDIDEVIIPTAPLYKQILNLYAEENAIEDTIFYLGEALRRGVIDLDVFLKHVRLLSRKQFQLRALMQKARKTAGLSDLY
On the technique in general: qHTS replaces the single test concentration by a dilution series.

Experiment [2] concerns the target Rap guanine nucleotide exchange factor 3 (Homo sapiens) (UniProt O95398). The experiment in a line: Confirmatory qHTS for antagonist of cAMP-regulated guanine nucleotide exchange factor 3 (EPAC1) (AID 1645880). Further: nearly all actives have a fitted effect of over 55% in size. Further: potency means the concentration at half of the fitted maximal effect.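 On activity, negative = inhibition: plate controls were DMSO only for no effect and full effect of the ATA control for full effect.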 Conditions: EPAC1 Rap1B-BODIPY-GDP exchange, fluorescence; activity, negative = inhibition: at 115 µM (top of the series). The essentials: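 Nucleotide exchange uses 100 nM EPAC1, 250 nM RAP1B-BODIPY-GDP and 50 uM GDP, with compounds in a concentration-titration series. After 5 min at room temperature, fluorescence (480 nm ex/540 nm em) is read every 5 min for 30 min. Data are normalized to control ATA and DMSO.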

Experiment [3] has the same target. The experiment in a line: Confirmatory qHTS for agonist of cAMP-regulated guanine nucleotide exchange factor 3 (EPAC1) (AID 1645881). Further: nearly all actives have a fitted effect of over 75% in size. Further: potency means the concentration at half of the fitted maximal effect.
In experiment [4] the target is Rap guanine nucleotide exchange factor 4 (Homo sapiens) (UniProt Q8WZA2). Kind of experiment: Confirmatory qHTS for antagonist of cAMP-regulated guanine nucleotide exchange factor 4 (EPAC2) (AID 1645885). Further: nearly all actives have a fitted effect of over 25% in size. Further: potency means the concentration at half of the fitted maximal effect. On activity change, negative = inhibition: on the % scale 0 is the no-effect control and ±100 the full control effect.
Sequence of Rap guanine nucleotide exchange factor 4 (Homo sapiens) (Q8WZA2 whole entry, looked up): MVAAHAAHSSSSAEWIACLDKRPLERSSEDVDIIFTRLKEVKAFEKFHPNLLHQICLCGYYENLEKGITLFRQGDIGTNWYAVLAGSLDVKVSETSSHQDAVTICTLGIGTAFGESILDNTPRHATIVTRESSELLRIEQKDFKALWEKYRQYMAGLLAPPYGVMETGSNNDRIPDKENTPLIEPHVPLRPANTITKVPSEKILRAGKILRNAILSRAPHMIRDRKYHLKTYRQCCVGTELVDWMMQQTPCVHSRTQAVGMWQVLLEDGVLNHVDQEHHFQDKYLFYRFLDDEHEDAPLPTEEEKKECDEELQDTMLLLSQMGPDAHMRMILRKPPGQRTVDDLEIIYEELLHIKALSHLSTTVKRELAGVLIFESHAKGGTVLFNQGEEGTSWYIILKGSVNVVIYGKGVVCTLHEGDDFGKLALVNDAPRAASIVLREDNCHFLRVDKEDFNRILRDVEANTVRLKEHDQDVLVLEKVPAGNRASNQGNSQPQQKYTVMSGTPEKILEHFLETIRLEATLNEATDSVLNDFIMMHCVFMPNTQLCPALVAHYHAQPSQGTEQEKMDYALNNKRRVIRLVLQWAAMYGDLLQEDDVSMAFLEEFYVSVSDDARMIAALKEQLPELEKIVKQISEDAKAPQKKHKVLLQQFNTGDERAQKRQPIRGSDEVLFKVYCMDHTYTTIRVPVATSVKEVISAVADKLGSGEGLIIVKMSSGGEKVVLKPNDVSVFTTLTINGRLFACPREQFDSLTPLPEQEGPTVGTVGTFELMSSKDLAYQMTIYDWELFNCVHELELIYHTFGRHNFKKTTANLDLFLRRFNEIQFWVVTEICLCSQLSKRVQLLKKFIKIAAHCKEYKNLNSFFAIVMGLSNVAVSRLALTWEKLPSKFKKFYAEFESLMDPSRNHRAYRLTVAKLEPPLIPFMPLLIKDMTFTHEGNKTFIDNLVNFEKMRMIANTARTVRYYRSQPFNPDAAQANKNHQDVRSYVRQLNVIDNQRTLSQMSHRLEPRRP
Experiment [5] concerns the target Rap guanine nucleotide exchange factor 3 (Homo sapiens) (UniProt O95398). The experiment in a line: Counterscreen qHTS for antagonist of cAMP-regulated guanine nucleotide exchange factor 3 (EPAC1) (AID 1645888).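 Further: fluorescence loss as bound BODIPY-GDP is released from Rap1B; % of control where 0% means no effect.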 The essentials:
(§1)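 Measured: fluorescence of BODIPY-GDP bound to Rap1B, which falls as exchange proceeds. Conditions include 50 uM competing GDP, 5 and 30 min reads, and a later cAMP challenge for antagonist detection.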

For experiment [6] the target is unchanged. The experiment in a line: Counterscreen qHTS for agonist of cAMP-regulated guanine nucleotide exchange factor 3 (EPAC1) (AID 1645889). Further: nearly all actives have a fitted effect of over 40% in size. Further: potency means the concentration at half of the fitted maximal effect. In short, it runs like this:
as §1
On the technique in general: The purpose of a counterscreen is to sort out artefacts and off-target activity.

Inconclusive results are not listed. A number with no mark means an inactive call. Active and inactive are the calls of the source. The call rests on the fitted dose curve; in most records, active means well fitted curve in the direction sought with a large enough effect; inconclusive means small, poorly fitted or top-dose-only effect, or another doubt; inactive means no such curve, though single readings can be large; an effect the other way counts as inactive or inconclusive.

Sequence of Rap guanine nucleotide exchange factor 3 (Homo sapiens) (O95398 whole entry, looked up): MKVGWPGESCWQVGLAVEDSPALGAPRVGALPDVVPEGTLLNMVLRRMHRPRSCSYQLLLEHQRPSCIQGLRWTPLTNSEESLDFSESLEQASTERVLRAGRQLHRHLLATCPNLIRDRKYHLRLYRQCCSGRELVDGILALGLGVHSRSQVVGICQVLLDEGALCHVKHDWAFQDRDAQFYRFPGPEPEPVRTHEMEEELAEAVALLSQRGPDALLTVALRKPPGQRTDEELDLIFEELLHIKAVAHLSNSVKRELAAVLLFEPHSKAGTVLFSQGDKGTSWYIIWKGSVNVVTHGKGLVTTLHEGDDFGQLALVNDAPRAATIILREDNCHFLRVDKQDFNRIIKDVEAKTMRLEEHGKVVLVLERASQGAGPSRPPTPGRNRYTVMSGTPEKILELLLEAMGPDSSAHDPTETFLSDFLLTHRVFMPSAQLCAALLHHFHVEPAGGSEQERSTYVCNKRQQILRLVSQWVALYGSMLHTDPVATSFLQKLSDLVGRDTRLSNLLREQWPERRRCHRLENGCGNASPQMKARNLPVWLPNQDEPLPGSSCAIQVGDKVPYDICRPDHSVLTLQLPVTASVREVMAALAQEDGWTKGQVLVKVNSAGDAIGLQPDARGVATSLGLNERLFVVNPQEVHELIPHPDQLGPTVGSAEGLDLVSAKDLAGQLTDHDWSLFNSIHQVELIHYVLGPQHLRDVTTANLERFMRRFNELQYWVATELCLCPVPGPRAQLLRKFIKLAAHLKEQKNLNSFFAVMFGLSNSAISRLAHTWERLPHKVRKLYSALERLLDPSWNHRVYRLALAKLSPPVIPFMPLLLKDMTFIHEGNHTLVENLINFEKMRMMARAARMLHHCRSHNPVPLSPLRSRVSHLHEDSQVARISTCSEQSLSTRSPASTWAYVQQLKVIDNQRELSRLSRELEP

Regarding `CCN(CC)c1ccc(/C=c2\sc3nc4ccccc4n3c2=O)c(O)c1`, the Potency result in experiment [1], in experiment [2], in experiment [3], in experiment [4] and in experiment [5] was “inactive” in each case. Also, the Potency in experiment [6] is 56.2 µM (active).
With `CCC(C)Cn1c(COc2ccc(OC)cc2)nc2ccccc21` (stereo not drawn), the Potency result in experiment [2], in experiment [3], in experiment [4], in experiment [5] and in experiment [6] was “inactive” throughout.
For the molecule `Nc1cccc2c(O)cc(S(=O)(=O)O)cc12`, the Potency in experiment [1] is 18.3 µM (active); in experiment [2] it was 13.5 µM (active); in experiment [3], 50.1 µM (active); in experiment [4], 0.757 µM (active); in experiment [6], 79.4 µM (active).
`Cc1cccc(NC(=O)CC2C(=O)OCCN2Cc2ccccc2)c1` (stereo not drawn): the Potency result in experiment [2], in experiment [3], in experiment [4], in experiment [5] and in experiment [6] was “inactive” throughout.
With `Nc1nc2ccccc2n1S(=O)(=O)c1ccc([N+](=O)[O-])cc1`, the Potency result in experiment [2], in experiment [3], in experiment [4], in experiment [5] and in experiment [6] was “inactive” throughout.
As to `COC(=O)C1=NN(c2ccccc2)C2(S1)SC(C(C)=O)=C(C)N2c1ccccc1` (stereo not drawn), the Potency result in experiment [2], in experiment [3] and in experiment [5] was “inactive” each time.
As for `COc1ccc(Cl)cc1NC(=O)CN(C)Cc1ccc(OC)c(OC)c1`, the Potency result in experiment [2], in experiment [3] and in experiment [5] was “inactive” throughout.
For `COc1ccc(-n2cc(-c3ccccc3)c3c(N4CCOCC4)ncnc32)cc1`, the Potency result in experiment [2], in experiment [3] and in experiment [5] was “inactive” each time.
Regarding `Cc1nc(Nc2ccc(Br)cc2Br)c([N+](=O)[O-])c(=O)[nH]1`, the Potency result in experiment [2], in experiment [3] and in experiment [5] was “inactive” in each case.
`O=c1cc(N2CCCCC2)c(-c2ccccc2)nn1Cc1ccccc1`: the Potency result in experiment [2], in experiment [3] and in experiment [5] was “inactive” in each case.
For `COC(=O)c1ccc2nc(-c3ccc(Cl)cc3)c(Cc3cccc(F)c3)n2c1`, the Potency entry in experiment [2], in experiment [3] and in experiment [5] was “inactive” in each case.
With `O=C1CSC(=Nc2ccccc2)N1Cc1ccccc1`, the Potency entry in experiment [2], in experiment [3] and in experiment [5] was “inactive” throughout.
Take `O=c1ccc(NS(=O)(=O)c2ccc(Cl)cc2)cn1Cc1ccc(Cl)c(Cl)c1`: the Potency in experiment [2] is 75.7 µM (active). For the same molecule, the Potency result in experiment [3] and in experiment [5] was “inactive” each time.
`COc1ccc2ccc3c(c2c1)N=C[C@]1(O3)N(C)c2ccccc2C1(C)C`: the Potency result in experiment [2], in experiment [3] and in experiment [5] was “inactive” throughout.
Consider `Cc1ccn2c(-c3csc(NCc4ccccc4)n3)c(C)nc2c1`, for which the Potency result in experiment [2], in experiment [3] and in experiment [5] was “inactive” each time.
On to `O=C(O)c1ccc(NC(=O)C(c2ccccc2)c2ccccc2)cc1`, for which the Potency result in experiment [2], in experiment [3] and in experiment [5] was “inactive” in each case.
In the case of `O=C(O)CCNC(=O)c1ccc(NC(=O)C(c2ccccc2)c2ccccc2)cc1`, the Potency result in experiment [2], in experiment [3] and in experiment [5] was “inactive” each time.
Regarding `CCN(Cc1cc(=O)oc2cc(C)ccc12)c1ccccc1`, the Potency result in experiment [2], in experiment [3] and in experiment [5] was “inactive” in each case.
With `Cc1ccc(C23CC4CC(CC(C(=O)N(C)C)(C4)C2)C3)cc1`, the Potency entry in experiment [2], in experiment [3] and in experiment [5] was “inactive” each time.
As to `CC(=O)N1N=C2c3ccccc3CCC2C1c1cccs1` (stereo not drawn), the Potency result in experiment [2] and in experiment [3] was “inactive” throughout. Further, the activity change, negative = inhibition in experiment [5] was -17.6% [at 30.8 µM].
Take `COC(=O)c1cccc(F)c1C(=O)c1cccc2ccccc12`: the Potency result in experiment [2], in experiment [3] and in experiment [5] was “inactive” in each case.
As for `COc1cc(NC(C)=O)ccc1-c1cc2ccccc2oc1=O`, the Potency entry in experiment [2], in experiment [3] and in experiment [5] was “inactive” each time.
With `CCCNC(=O)c1ccc(N2CCC3(CC2)CC(c2ccccc2)=NO3)c(NC(=O)c2ccccc2)c1`, the Potency result in experiment [2], in experiment [3] and in experiment [5] was “inactive” each time.
With `Cc1oc2cc(Br)c(O)c(Br)c2c1-c1ccccc1`, the Potency entry in experiment [2], in experiment [3] and in experiment [5] was “inactive” in each case.
Turning to `Cc1cc2ccccn2c1C(=O)c1ccc(F)cc1`, the Potency entry in experiment [2], in experiment [3] and in experiment [5] was “inactive” each time.
Take `COc1c(Cl)cc(Cl)cc1CNc1ccc(S(N)(=O)=O)cc1`: the Potency result in experiment [2], in experiment [3] and in experiment [5] was “inactive” in each case.
As to `COCCN(CCOC)Cc1cc(=O)oc2cc(OC)c(Cl)cc12`, the Potency result in experiment [2] and in experiment [3] was “inactive” each time. Moreover, the activity change, negative = inhibition in experiment [5] was -10.8% [at 30.8 µM].
Take `COc1ccc(NC(=O)CSc2ccccc2)cc1S(=O)(=O)N1CCCCC1`: the Potency entry in experiment [2], in experiment [3] and in experiment [5] was “inactive” each time.
Turning to `COc1cc(N)ccc1-c1cc2ccccc2oc1=O`, the Potency entry in experiment [2], in experiment [3] and in experiment [5] was “inactive” in each case.
In the case of `COc1ccc2c(c1)CCc1c(C(=O)N(C)c3ccccc3)noc1-2`, the Potency entry in experiment [2], in experiment [3] and in experiment [5] was “inactive” each time.
Consider `O=C(COc1ccc(Br)cc1Cl)c1ccc[nH]1`, for which the Potency entry in experiment [2], in experiment [3] and in experiment [5] was “inactive” each time.
`CC(=O)Nc1ccc(NC(=O)C2Cc3c(-c4ccc5c(c4)OCO5)ccnc3O2)cc1` (stereo not drawn): the Potency entry in experiment [2], in experiment [3] and in experiment [5] was “inactive” each time.
With `Cc1nn(-c2c(Cl)cc(Cl)cc2Cl)c(=O)c2ccccc12`, the Potency result in experiment [2], in experiment [3] and in experiment [5] was “inactive” each time.
With `COc1ccc2c(c1)CCc1c(C(=O)N3CCCc4ccccc43)noc1-2`, the Potency entry in experiment [2], in experiment [3] and in experiment [5] was “inactive” throughout.
`COc1ccc(/C=C/C(=O)c2ccc(Cl)cc2)c(OC)c1`: the Potency entry in experiment [2], in experiment [3] and in experiment [5] was “inactive” in each case.
For `C=CCN(CC=C)Cc1cc(=O)oc2cc(C)cc(C)c12`, the Potency entry in experiment [2] and in experiment [3] was “inactive” each time. In addition, in experiment [5], the activity change, negative = inhibition was -4% [at 30.8 µM].
Consider `COC(=O)[C@@H]1CC[C@@](C)(c2ccc(OC)cc2)C1(C)C`, for which the Potency result in experiment [2] and in experiment [3] was “inactive” in each case. In experiment [5], the activity change, negative = inhibition was 8.1% [at 30.8 µM].
For `O=C(c1ccccc1F)n1c2c(c3ccccc31)CCCC2`, the Potency result in experiment [2], in experiment [3] and in experiment [5] was “inactive” throughout.
Consider `COC(=O)c1ccc2nc(-c3ccc(F)cc3)c(Cc3ccsc3)n2c1`, for which the Potency entry in experiment [2] and in experiment [3] was “inactive” throughout. Besides, the activity change, negative = inhibition in experiment [5] is -9.08% [at 30.8 µM].
